Counter-ions that a name gives are not always drawn.
system: primary human airway basal cells (HBEC, luciferase-transduced); assay: proliferation (luciferase bioluminescence) Z score relative to plate mean; higher = more proliferation / more cells, active = 1.96 or more; conditions: donor: 1; 0.5 µM; library: ENZO Libraries; 4 days
Experimental: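 Primary human bronchial epithelial (airway basal) cells from two donors, lentivirally transduced with pHIV-Luc-ZsGreen, were seeded at 2000 cells/well in 384-well plates in FAD medium with ENZO or Prestwick library compounds and cultured for 4 days. Luciferin was then added and bioluminescence was read as a measure of cell number. Relative light units were converted to Z scores against the plate, and the mean of triplicate wells is reported.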

proliferation, inactive:
O=C(O)CNC(=O)C(CS)Cc1ccccc1 (racemic) [DL-Thiorphan] 0.124
COc1cc2nc(N3CCCN(C)CC3)nc(NC3CCN(Cc4ccccc4)CC3)c2cc1OC -0.123
O=C1CCc2c(ccc3ccccc23)O1 [Splitomicin] -0.477
C[S+]([O-])c1ccc(-c2nc(-c3ccc(F)cc3)c(-c3ccncc3)[nH]2)cc1 (stereo not given) 0.838
CCCC(CCC)C(=O)NO [Valproic acid hydroxamate] -0.292
N#CC(=C(/N)Sc1ccccc1N)/C(C#N)=C(/N)Sc1ccccc1N -1.3
CC(C)c1cc(/C=C(\C#N)C(=O)NCCCc2ccccc2)cc(C(C)C)c1O -0.208
Nc1ccc(CC(CC(=O)O)C(=O)O)cc1 [4-Amino-D L-benzylsuccinic acid] 0.379
O=C(O)CCCc1ccccc1 -0.468
CC1CNc2c(cccc2S(=O)(=O)N[C@@H](CCCNC(=N)N)C(=O)N2CC[C@@H](C)C[C@@H]2C(=O)O)C1 (stereo not given in full) [Argatroban] 0.0616
CCCCC[C@H](CC(=O)NO)C(=O)N[C@H](C(=O)N1CCC[C@H]1CO)C(C)C [Actinonin] -0.508
CC(C)C[C@H](NC(=O)[C@@H](O)[C@H](N)Cc1ccccc1)C(=O)O -0.66
O=C(CCCN1C(=O)c2cccc3cccc(c23)C1=O)NO [Nullscript] 0.202
C=CC(=O)c1ccc2ccccc2c1 0.129
Cc1ccc(NC(=O)c2cccc(N(C)C)c2)cc1NC(=O)c1ccc(O)cc1 0.389
Nc1c(O)cc(O)cc1C=Cc1ccc(O)cc1 [Aminoresveratrol sulfate] 0.00314
Oc1ccc(-c2nc(-c3ccc(F)cc3)c(-c3ccncc3)[nH]2)cc1 0.995
CC(C)C(=O)SCCCCCCC(=O)Nc1nc(-c2ccccc2)cs1 0.111
O=Nc1ccc(O)c2ncccc12 -0.683
O=C(O)c1ccnc(C(=O)O)c1 [24-Pyridinedicarboxylic Acid] 0.171

same assay, conditions: donor: 1; 5 µM; library: ENZO Libraries; 4 days

proliferation, inactive:
O=C(O)CNC(=O)C(CS)Cc1ccccc1 (racemic) [DL-Thiorphan] -0.0316
COc1cc2nc(N3CCCN(C)CC3)nc(NC3CCN(Cc4ccccc4)CC3)c2cc1OC -0.996
O=C1CCc2c(ccc3ccccc23)O1 [Splitomicin] -0.269
C[S+]([O-])c1ccc(-c2nc(-c3ccc(F)cc3)c(-c3ccncc3)[nH]2)cc1 (stereo not given) 0.0347
CCCC(CCC)C(=O)NO [Valproic acid hydroxamate] -0.132
N#CC(=C(/N)Sc1ccccc1N)/C(C#N)=C(/N)Sc1ccccc1N -1.33
CC(C)c1cc(/C=C(\C#N)C(=O)NCCCc2ccccc2)cc(C(C)C)c1O -0.405
Nc1ccc(CC(CC(=O)O)C(=O)O)cc1 [4-Amino-D L-benzylsuccinic acid] -0.241
O=C(O)CCCc1ccccc1 -0.326
CC1CNc2c(cccc2S(=O)(=O)N[C@@H](CCCNC(=N)N)C(=O)N2CC[C@@H](C)C[C@@H]2C(=O)O)C1 (stereo not given in full) [Argatroban] -0.0211
CCCCC[C@H](CC(=O)NO)C(=O)N[C@H](C(=O)N1CCC[C@H]1CO)C(C)C [Actinonin] -0.446
CC(C)C[C@H](NC(=O)[C@@H](O)[C@H](N)Cc1ccccc1)C(=O)O -0.519
O=C(CCCN1C(=O)c2cccc3cccc(c23)C1=O)NO [Nullscript] -0.00941
C=CC(=O)c1ccc2ccccc2c1 -0.357
Cc1ccc(NC(=O)c2cccc(N(C)C)c2)cc1NC(=O)c1ccc(O)cc1 0.18
Nc1c(O)cc(O)cc1C=Cc1ccc(O)cc1 [Aminoresveratrol sulfate] 1.56
Oc1ccc(-c2nc(-c3ccc(F)cc3)c(-c3ccncc3)[nH]2)cc1 0.0853
CC(C)C(=O)SCCCCCCC(=O)Nc1nc(-c2ccccc2)cs1 0.205
O=Nc1ccc(O)c2ncccc12 -1.09
O=C(O)c1ccnc(C(=O)O)c1 [24-Pyridinedicarboxylic Acid] -0.194
